From PubChem BioAssay (Tox21)
Values joined by “and” are separate entries in the source; they are usually repeats but may differ in a detail not shown here. Identical values can stand only once. Results filed as inconclusive are left out. A structure can be active in one record and inactive in another. Active and inactive are the calls of the source. The call rests on the fitted dose curve; in most records, active means well fitted curve in the direction sought with a large enough effect in the repeat runs; inconclusive means weak or mixed curves; inactive means no such curve, though single readings can be large; an effect the other way counts as inactive or inconclusive.

Columns and labels:
[1] = qHTS RealTime-Glo MT Cell Viability Assay in HEK293 cells - 16 hour (AID 1224872); further: nearly all actives have a fitted effect of over 50% in size; further: potency means the concentration at half of the fitted maximal effect; on activity change, negative = cytotoxicity: top concentration of the series differs between compounds
In short: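 Luminescence generated by NanoLuc from substrate produced by living HEK293 cells served as the viability signal. Each value reflects the reading at its stated time point during continuous 40 h compound exposure at 37 C.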

[2] = qHTS RealTime-Glo MT Cell Viability Assay in HepG2 cells - 8 hour (AID 1224873); further: nearly all actives have a fitted effect of over 55% in size; further: potency means the concentration at half of the fitted maximal effect
In short: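 Real-time viability: cells seeded at 600 per well together with NanoLuc and cell-permeant prosubstrate, compounds added after 5 h incubation. Luminescence tracked at 0, 8, 16, 24, 32 and 40 h of exposure.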

[3] = A CellTox Green Cytotoxicity Assay to monitor cytotoxicity in HEK293 cells - 24 hour (AID 1224875); further: nearly all actives have a fitted effect of over 45% in size; further: potency means the concentration at half of the fitted maximal effect; on activity change: series mostly up to about 77 µM
In short: (§1)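 HEK293 cells, 600/well, were preincubated 5 hours and then exposed to compounds at 37 C for up to 40 hours. A cell-impermeant cyanine dye staining dead-cell DNA was read by fluorescence at 0, 8, 16, 24, 32 and 40 h time points.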

[4] = A CellTox Green Cytotoxicity Assay to monitor cytotoxicity in HepG2 cells - 16 hour (AID 1224876); further: nearly all actives have a fitted effect of over 45% in size; further: potency means the concentration at half of the fitted maximal effect
In short: (§2)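 HepG2 cells, 600/well, preincubated 5 h with CellTox Green dye, then exposed to Tox21 compounds in DMSO at 37 C for up to 40 h. Dead-cell DNA fluorescence read at the indicated time point.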

[5] = qHTS RealTime-Glo MT Cell Viability Assay in HepG2 cells - 32 hour (AID 1224877); further: nearly all actives have a fitted effect of over 55% in size; further: potency means the concentration at half of the fitted maximal effect
In short: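 Tox21 10K library screened in qHTS format on HepG2 cells carrying RealTime-Glo reagents. Compounds were added after a 5 h preincubation, and the luminescent signal from continuous culture was measured repeatedly during 40 h treatment.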

[6] = A CellTox Green Cytotoxicity Assay to monitor cytotoxicity in HepG2 cells - 24 hour (AID 1224878); further: nearly all actives have a fitted effect of over 45% in size; further: potency means the concentration at half of the fitted maximal effect
In short: as §2

[7] = A CellTox Green Cytotoxicity Assay to monitor cytotoxicity in HepG2 cells - 40 hour (AID 1224879); further: nearly all actives have a fitted effect of over 40% in size; further: potency means the concentration at half of the fitted maximal effect
In short: as §2

[8] = qHTS RealTime-Glo MT Cell Viability Assay in HEK293 cells - 0 hour (AID 1224880); further: top concentration of the series differs between compounds; nearly all actives have a fitted effect of over 45% in size
In short: (§3)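 600 cells/well were plated with the nonlytic NanoLuc/prosubstrate reagent, pre-incubated 5 h, then given 23 nL of compound in DMSO. Incubation at 37 C for 40 h, with luminescence from viable-cell-reduced substrate read repeatedly from 0 h.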

[9] = A CellTox Green Cytotoxicity Assay to monitor cytotoxicity in HEK293 cells - 32 hour (AID 1224881); further: nearly all actives have a fitted effect of over 40% in size; further: potency means the concentration at half of the fitted maximal effect
In short: as §1

[10] = qHTS RealTime-Glo MT Cell Viability Assay in HEK293 cells - 40 hour (AID 1224874); details: RealTime-Glo luminescence; max response: stronger effect = lower value; further: nearly all actives have a fitted effect of over 50% in size; further: potency means the concentration at half of the fitted maximal effect
In short: as §3
On the % scale 0 is the no-effect control and ±100 the full control effect.

COc1cc(C)ccc1O
inactive: Potency [1] | Potency [2] | Potency [3] | Potency [4] | Potency [5] | Potency [6] | Potency [7] | Potency [8] | Potency [9]

O=C(c1ccc(O)c(O)c1)c1ccc(O)cc1O
inactive: Potency [1] | Potency [2] | Potency [5] | Potency [8]
active: Potency [10] 24.5 µM

CCCCCCCCCCCCOC(=O)c1ccc(O)cc1
inactive: Potency [2] | Potency [3] | Potency [4] | Potency [5] | Potency [6] | Potency [7] | Potency [8] | Potency [9]
active: Potency [1] 44 µM

Cc1c(N)cccc1C(F)(F)F
inactive: Potency [1] | Potency [2] | Potency [3] | Potency [4] | Potency [5] | Potency [6] | Potency [7] | Potency [8] | Potency [9]

CC[C@H](C)COC(=O)/C=C/c1ccc(N=Cc2ccc(OC)cc2)cc1
active: Potency [1] 21.8 µM | Potency [10] 21.8 µM
inactive: Potency [2] | Potency [4] | Potency [5]

C=CCn1c(=O)n(CC=C)c(=O)n(CC=C)c1=O
inactive: Potency [1] | Potency [2] | Potency [3] | Potency [4] | Potency [5] | Potency [6] | Potency [7] | Potency [8] | Potency [9]

COc1cccc(OC)c1C(=O)O
inactive: Potency [1] | Potency [2] | max response [10] 0.328% | Potency [4] | Potency [5] | Potency [6] | Potency [7] | Potency [8]

O=C(O)CN(CCN(CC(=O)O)CC(=O)O)CC(=O)O
active: Potency [4] 1.74 µM | Potency [6] 1.74 µM | Potency [7] 1.96 µM
inactive: activity change, negative = cytotoxicity [1] 0.0628% [at 2.72 µM] | viability change, negative = cytotoxic [2] -13.2% [at 2.72 µM] | max response [10] 7.27% | activity change, negative = cytotoxic [5] 4.09% [at 2.72 µM] | activity change, negative = cytotoxicity [8] 0.0989% [at 2.72 µM]

C1CCC(SSC2CCCCC2)CC1
inactive: Potency [1] | Potency [2] | Potency [3] | Potency [4] | Potency [5] | Potency [6] | Potency [7] | Potency [8] | Potency [9]

CC(C)(c1cc(Br)c(OCC(Br)CBr)c(Br)c1)c1cc(Br)c(OCC(Br)CBr)c(Br)c1 (stereo unspecified)
inactive: Potency [1] | Potency [2] | Potency [3] | Potency [4] | Potency [5] | Potency [6] | Potency [7] | Potency [8] | Potency [9]

Cc1nc2n(c(=O)c1CCN1CCC(c3noc4cc(F)ccc34)CC1)CCCC2
active: Potency [1] 3.01 µM
inactive: Potency [2] | Potency [3] | Potency [4] | Potency [5] | Potency [6] | Potency [7] | Potency [8] | Potency [9]

Cc1cccc(C)c1NC(=O)c1ccc(N)cc1
inactive: Potency [1] | Potency [2] | Potency [3] | Potency [4] | Potency [5] | Potency [6] | Potency [7] | Potency [8] | Potency [9]

O=C(O)CCN(C1(C(=O)NO)CCCC1)S(=O)(=O)c1ccc(Oc2ccc(F)cc2)cc1
inactive: Potency [1] | Potency [2] | Potency [3] | Potency [4] | Potency [5] | Potency [6] | Potency [7] | Potency [8]

Cc1ccc(C)cc1
inactive: Potency [1] | Potency [2] | Potency [3] | Potency [4] | Potency [5] | Potency [6] | Potency [7] | Potency [8] | Potency [9]

O=C1c2ccccc2C(=O)N1SC1CCCCC1
inactive: Potency [8]
active: Potency [1] 34.6 µM and 38.9 µM | Potency [2] 38.9 µM | Potency [3] 13.8 µM and 34.7 µM | Potency [4] 43.6 µM | Potency [5] 43.6 µM | Potency [6] 21.9 µM | Potency [7] 24.5 µM | Potency [9] 12.3 µM and 24.5 µM

Cc1cc(=O)oc2cc(O)cc(O)c12
inactive: Potency [1] | Potency [2] | max response [10] -8.17% | Potency [4] | Potency [5] | Potency [6] | Potency [7] | Potency [8]

O=S(=O)(O)c1ccc(Nc2nc(Nc3ccc(/C=C/c4ccc(Nc5nc(Nc6ccc(S(=O)(=O)O)cc6)nc(N(CCO)CCO)n5)cc4S(=O)(=O)O)c(S(=O)(=O)O)c3)nc(N(CCO)CCO)n2)cc1
inactive: Potency [1] | Potency [2] | Potency [3] | Potency [4] | Potency [5] | Potency [6] | Potency [7] | Potency [8] | Potency [9]

CCCC(=O)OC(C)(C)Cc1ccccc1
inactive: Potency [1] | Potency [2] | max response [10] -22.8% | Potency [3] | Potency [5] | Potency [8] | Potency [9]

CCCCCCCC
inactive: Potency [1] | Potency [2] | Potency [3] | Potency [4] | Potency [5] | Potency [6] | Potency [7] | Potency [8] | Potency [9]

COc1ccc(NC(=O)CC(C)=O)cc1
inactive: Potency [1] | Potency [2] | max response [10] 8.59% | Potency [4] | Potency [5] | Potency [6] | Potency [7] | Potency [8]

Clc1sc(Cl)c(Cl)c1Cl
inactive: Potency [1] | Potency [2] | Potency [3] | Potency [4] | Potency [5] | Potency [6] | Potency [7] | Potency [8] | Potency [9]

COc1c(C)c2c(c(O)c1C/C=C(\C)CCC(=O)OCCN1CCOCC1)C(=O)OC2
inactive: Potency [1] | Potency [2] | Potency [3] | Potency [4] | Potency [5] | Potency [6] | Potency [7] | Potency [8] | Potency [9]

Oc1c(I)cc(Cl)c2cccnc12
active: Potency [7] 34.6 µM and 5.35 µM
inactive: Potency [1] | Potency [2] | Potency [3] | Potency [4] | Potency [5] | Potency [6] | Potency [8]
10.9 µM (active) and inactive: Potency [9]

CCCCCC/C=C\CCCCCCCC(=O)O
inactive: Potency [1] | Potency [2] | Potency [3] | Potency [4] | Potency [5] | Potency [6] | Potency [7] | Potency [8] | Potency [9]

Cl[Si](Cl)(c1ccccc1)c1ccccc1
inactive: Potency [1] | Potency [2] | max response [10] -3.91% | Potency [4] | Potency [5] | Potency [6] | Potency [7] | Potency [8]

O=c1oc2cc(O)ccc2c2oc3cc(O)ccc3c12
active: Potency [1] 21 µM
inactive: Potency [2] | Potency [3] | Potency [4] | Potency [5] | Potency [6] | Potency [7] | Potency [8] | Potency [9]

CNc1ccc([N+](=O)[O-])cc1
inactive: Potency [1] | Potency [2] | Potency [3] | Potency [4] | Potency [5] | Potency [6] | Potency [7] | Potency [8] | Potency [9]

CC1(C)CCC[C@]2(C)[C@H]3CCO[C@]3(C)CC[C@@H]12
inactive: Potency [1] | Potency [2] | max response [10] 4.7% | Potency [4] | Potency [5] | Potency [6] | Potency [7] | Potency [8]

CC(=O)OCC=C(C)C
inactive: Potency [1] | Potency [2] | max response [10] -1.54% | Potency [3] | Potency [5] | Potency [8] | Potency [9]

CCOc1ccc2ccccc2c1C(=O)N[C@@H]1C(=O)N2[C@@H]1SC(C)(C)[C@@H]2C(=O)O
inactive: Potency [1] | Potency [2] | Potency [3] | Potency [4] | Potency [5] | Potency [6] | Potency [7] | Potency [8] | Potency [9]

Sc1nc2ccccc2s1
inactive: Potency [1] | Potency [2] | max response [10] 15.8% | Potency [4] | Potency [5] | Potency [8]

Cc1ccc(-c2ccccc2)cc1
inactive: Potency [1] | Potency [2] | Potency [3] | Potency [5] | Potency [8] | Potency [9]
active: Potency [4] 49 µM | Potency [6] 43.6 µM | Potency [7] 43.6 µM
